According to PubChem BioAssay AID602123 (The Scripps Research Institute Molecular Screening Center, 2011):
In all, about 360,000 compounds went through this assay and about 1,500 (0.42%) were called active. The entries come from a sample that favours actives as a whole. Values without a mark were called inactive. No stated cut-off is given here; in the data, active means inhibition above about 13% (passing the limit was not always enough); inactive means the rest.

Target: Lon protease (Escherichia coli (strain K12)) (UniProt P0A9M0)
Assay: E. coli eLon protease inhibition – biochemical, fluorescence polarization, primary screen (AID 602123);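 further: 0% = enzyme with probe and DMSO and 100% = no enzyme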
Details: purified E. coli Lon protease, at 7.94 µM, stronger effect = higher value

Chain of Lon protease (Escherichia coli (strain K12)) (P0A9M0 whole entry, looked up): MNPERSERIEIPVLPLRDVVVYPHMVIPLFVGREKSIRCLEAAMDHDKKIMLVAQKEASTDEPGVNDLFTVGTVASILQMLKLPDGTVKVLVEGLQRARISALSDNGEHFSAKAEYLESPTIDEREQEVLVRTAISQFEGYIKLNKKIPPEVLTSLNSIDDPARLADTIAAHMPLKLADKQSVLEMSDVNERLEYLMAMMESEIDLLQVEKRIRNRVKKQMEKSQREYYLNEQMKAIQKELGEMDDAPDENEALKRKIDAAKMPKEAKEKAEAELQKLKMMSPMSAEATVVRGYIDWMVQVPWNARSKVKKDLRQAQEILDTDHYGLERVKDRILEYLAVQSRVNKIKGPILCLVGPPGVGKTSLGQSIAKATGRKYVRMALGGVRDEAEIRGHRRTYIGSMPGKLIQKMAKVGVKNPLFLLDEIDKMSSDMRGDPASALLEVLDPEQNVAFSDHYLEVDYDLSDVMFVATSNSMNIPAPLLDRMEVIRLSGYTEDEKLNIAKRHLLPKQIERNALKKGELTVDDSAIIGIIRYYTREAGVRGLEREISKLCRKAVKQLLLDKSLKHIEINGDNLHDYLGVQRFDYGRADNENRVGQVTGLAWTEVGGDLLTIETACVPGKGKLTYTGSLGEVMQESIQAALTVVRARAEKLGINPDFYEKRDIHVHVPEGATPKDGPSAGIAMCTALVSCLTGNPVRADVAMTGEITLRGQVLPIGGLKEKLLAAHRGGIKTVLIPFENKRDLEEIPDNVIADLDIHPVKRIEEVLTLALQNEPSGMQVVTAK

**Q.** Which inhibition does the source give for `Cc1ccc(CNC(=O)CCN2C(=O)[C@@H]3Cc4ccccc4CN3C2=O)cc1` here?
**A.** 1.97%

**Q.** How did the inhibition turn out when `CNc1cnc(-c2cc(OC)c(OC)c(OC)c2)cn1` was run?
**A.** 1.98%

**Q.** Which inhibition does the source give for `CC(=O)Nc1ccc(NC(=S)NC(=O)c2ccc([N+](=O)[O-])c(C)c2)cc1` here?
**A.** -3.89%

**Q.** Which inhibition does the source give for `C/C(=N\NC(=O)CCn1nc(C)cc1C)C(C)(C)C` here?
**A.** -2.11%

**Q.** How did the inhibition turn out when `CN1/C(=c2/s/c(=C3/C(=O)N(c4ccccc4)NC3=Nc3ccccc3)n(C)c2=O)C(C)(C)c2ccccc21` was run?
**A.** -167%

**Q.** With `CC/C(C)=N/Nc1nc2sc3c(c2c(=O)[nH]1)CC(C)(C)OC3` as the compound, how does the inhibition read?
**A.** 20.9% (active)

**Q.** `CCn1c(=S)[nH]c2cc(S(=O)(=O)N3CCOCC3)ccc21` was tested. Which inhibition did it give?
**A.** 3.25%

**Q.** For `CS(=O)(=O)N(C(=O)NC(=O)NC1CCS(=O)(=O)C1)C1CCCCC1` (stereo not drawn), which inhibition is on record?
**A.** -6.98%

**Q.** Which inhibition does the source give for `Cc1sc(NC(=S)NC(=O)c2cccs2)nc1-c1ccc(CC(C)C)cc1` here?
**A.** -2.21%

**Q.** `Cc1nc2nc3c(cn2n1)C(=O)CC(c1ccccc1)C3` (stereo not drawn) was tested. Which inhibition did it give?
**A.** 6.37%

**Q.** Which inhibition does the source give for `CC(C)N(C(=O)COC(=O)c1ccccc1C(=O)N1CCN(c2ccc(F)cc2)CC1)C(C)C` here?
**A.** -12.1%

**Q.** Which inhibition does the source give for `COc1ccc(C2C3=C(OC(C)=O)c4ccccc4C3=Nc3c2c(=O)n(C)c(=O)n3C)cc1` (stereo not drawn) here?
**A.** -3.27%

**Q.** `O=C(COC(=O)C12CC3CC(CC(O)(C3)C1)C2)NC12CC3CC(CC(C3)C1)C2` was tested. Which inhibition did it give?
**A.** 14.8% (active)

**Q.** For `CCOC(=O)N1CCN(C(=O)C[C@@H]2C[C@@]3(C(=O)OC)CCCCC=C3N(CCC3=CCCCC3)C2=O)CC1`, which inhibition is on record?
**A.** 4.15%

**Q.** Which inhibition does the source give for `CCCN1C2CCCC1CC(NC(=O)c1cccc(OC)c1)C2` (stereo not drawn) here?
**A.** -6.23%

**Q.** For `O=S1(=O)CC(N2CCN(CCO)CC2)CN1Cc1cn(Cc2ccc(Cl)cc2)nn1` (stereo not drawn), which inhibition is on record?
**A.** -4.7%

**Q.** For `CN(CC(=O)Nc1ccc(F)c(F)c1F)C(=O)C1CC(=O)N(C2CCCC2)C1` (stereo not drawn), which inhibition is on record?
**A.** -6.03%

**Q.** `Cc1cc(Br)cn2c(Cc3cccc(F)c3)c(-c3cccc(Br)c3)nc12` was tested. Which inhibition did it give?
**A.** -1.91%

**Q.** Which inhibition does the source give for `CCCCOP(=O)(c1ccc(N(C)C)cc1)C(O)c1cc(OC)ccc1OC` (stereo not drawn) here?
**A.** 9.34%

**Q.** `COc1ccc(-c2cc(NC(C)=O)c3ncc(-c4cc(OC)c(OC)c(OC)c4)n3c2)cn1` was tested. Which inhibition did it give?
**A.** 2.07%

**Q.** With `Cc1cc(C(=O)OCC(=O)Nc2ccccc2Cl)c(C)o1` as the compound, how does the inhibition read?
**A.** -2.91%

**Q.** For `O=C(NCCc1ccco1)C(=O)NCCC1CCCCN1S(=O)(=O)c1ccccc1` (stereo not drawn), which inhibition is on record?
**A.** 0.36%

**Q.** How did the inhibition turn out when `CCN1CCN(C2CCCCC2NS(=O)(=O)c2ccc(Cl)cc2)CC1` (stereo not drawn) was run?
**A.** -11.9%

**Q.** For `O=c1c2ccccc2nc2n1C(CSCc1cccc(C(F)(F)F)c1)CS2` (stereo not drawn), which inhibition is on record?
**A.** -0.91%

**Q.** Which inhibition does the source give for `CCOCC(=O)NCc1ccc2c(c1)cc(C)n2C` here?
**A.** 13.8%

**Q.** Which inhibition does the source give for `O=C(C1CCCO1)N1CCN(C(=S)NC2CC2)CC1` (stereo not drawn) here?
**A.** -2.14%

**Q.** For `CC1=C(C(=O)Nc2cccc(C(=O)NCC(C)c3ccccc3)c2)SCCO1` (stereo not drawn), which inhibition is on record?
**A.** 18.4%

**Q.** `COc1ccc(C(=O)CCc2ccccc2O)c(OC)c1` was tested. Which inhibition did it give?
**A.** -6.58%

**Q.** How did the inhibition turn out when `CCCCn1c(=S)[nH]c2cc(S(=O)(=O)N3CCCCC3)ccc21` was run?
**A.** -10.8%

**Q.** Which inhibition does the source give for `O=C1CCN(CCCc2ccccc2)CCN1CCO` here?
**A.** 1.45%

**Q.** With `CCCc1cc(=O)[nH]c(SCC(=O)N2CCN(S(=O)(=O)c3ccc(C)cc3C)CC2)n1` as the compound, how does the inhibition read?
**A.** 22.9% (active)

**Q.** `O=S(=O)(NC1CCCCC1N1CCN(c2ccccc2F)CC1)c1ccccc1` (stereo not drawn) was tested. Which inhibition did it give?
**A.** -9.13%

**Q.** Which inhibition does the source give for `CC(C(=O)NC1CCCC1)N1CCN(S(=O)(=O)c2ccccc2Cl)CC1` (stereo not drawn) here?
**A.** 17.4% (active)

**Q.** With `COc1cc([C@H](Cc2ccccc2)NC(C)=O)oc(=O)c1` as the compound, how does the inhibition read?
**A.** 17.6% (active)

**Q.** For `CN1c2ccc(C=O)c3c(C=O)ccc(c23)N(C)C1(C)C`, which inhibition is on record?
**A.** 117% (active)

**Q.** How did the inhibition turn out when `COC(=O)c1cccc(C(=O)N2CCC(CCC(=O)NCc3ccc(F)cc3)CC2)c1` was run?
**A.** -6.42%

**Q.** Which inhibition does the source give for `COc1cc(C(=O)NCc2ccc3c(c2)cc(C)n3C)cc(OC)c1OC` here?
**A.** 24.5% (active)

**Q.** For `Cn1cc(CCC(=O)NC2CC2)c2ccccc21`, which inhibition is on record?
**A.** 0.25%

**Q.** `O=C1c2cccc3c([N+](=O)[O-])ccc(c23)C(=O)N1CC1CCCO1` (stereo not drawn) was tested. Which inhibition did it give?
**A.** 25.4% (active)

**Q.** For `CCOCCOCCC(C(=O)O)P(=O)(c1ccccc1)c1ccccc1` (stereo not drawn), which inhibition is on record?
**A.** 1.28%

**Q.** Which inhibition does the source give for `CC(C)NC(=O)N1Cc2cc(C(=O)NCC(F)(F)F)nc(-c3cccc(-c4cc5ccccc5o4)c3)c2[C@@H]1CCO` here?
**A.** 1.84%

**Q.** For `CCCC(=O)OCC(=O)Nc1cc(Cl)ccc1[N+](=O)[O-]`, which inhibition is on record?
**A.** 5.89%

**Q.** Which inhibition does the source give for `CCOC(=O)Cn1c(SC)nc2sc3c(c2c1=O)CC(C)(C)OC3` here?
**A.** -4.5%

**Q.** How did the inhibition turn out when `CC(=O)CC[C@@H](C)O[C@@H]1OC(C)[C@H](O)CC1O` (stereo partly drawn) was run?
**A.** 1.06%

**Q.** For `COc1ccc(C(CC(=O)c2ccccc2)S(=O)(=O)c2ccccc2)cc1` (stereo not drawn), which inhibition is on record?
**A.** -2.33%

**Q.** `COC(=O)c1cccc(N(C(=O)c2ccco2)C(C(=O)NC2CCCC2)c2ccco2)c1` (stereo not drawn) was tested. Which inhibition did it give?
**A.** -3.87%

**Q.** For `CCN(CC)Cc1c(C(=O)N/N=C/c2cccc(OCc3ccc(F)cc3)c2)nnn1-c1nonc1N`, which inhibition is on record?
**A.** 5.3%

**Q.** For `COC(=O)c1ccccc1N=NNc1ccc([N+](=O)[O-])cc1`, which inhibition is on record?
**A.** -9.1%

**Q.** With `CCOc1ccc(NC(=O)C2CCN(C(=O)N3CCOc4ccccc43)CC2)cc1` as the compound, how does the inhibition read?
**A.** -11.2%

**Q.** For `Clc1ccc2c(c1)C1=C(C(c3ccncc3)O2)C(c2ccc(Br)cc2)n2ncnc2N1` (stereo not drawn), which inhibition is on record?
**A.** 0.69%

**Q.** With `Cc1ccc(S(=O)(=O)N2CCN(C(=O)CSc3cc(C)ccc3C)CC2)c(C)c1` as the compound, how does the inhibition read?
**A.** 1.59%

**Q.** With `COc1cc2cc(CN(CCN3CCCC3)C(=O)Nc3ccccc3Cl)c(=O)[nH]c2cc1OC` as the compound, how does the inhibition read?
**A.** -12.8%

**Q.** For `CSc1ncccc1C(=O)Nc1nc2ccc(F)cc2s1`, which inhibition is on record?
**A.** 7.17%

**Q.** How did the inhibition turn out when `CCOC(=O)N1CCC(NC(=O)Cc2cn(C)c3ccccc23)CC1` was run?
**A.** 15.9% (active)

**Q.** With `COc1cccc2sc(N(CCCN(C)C)C(=O)CCS(=O)(=O)c3ccccc3)nc12` as the compound, how does the inhibition read?
**A.** 22.5% (active)

**Q.** `CCc1ccccc1NC(=O)CSc1nnc(CCNC(=O)OC(C)(C)C)o1` was tested. Which inhibition did it give?
**A.** 3.77%

**Q.** How did the inhibition turn out when `CC1CC(C)CN(c2ccc(S(=O)(=O)N3CCOCC3)cc2)C1` (stereo not drawn) was run?
**A.** 4.68%

**Q.** How did the inhibition turn out when `Cc1ccc(C=O)c([B-](F)(F)F)c1` was run?
**A.** -1.79%
